KinaseGlo FLuc = blocks Kinase-Glo luciferase, a counter-screen artifact; Q27757; 200,000 compounds, 0.28% hits; Kinase-Glo luciferase, ATP luminescence, 8 min; Potency, µM (titrated, usually from 38.3 µM), inactives show top-dose activity change, negative = inhibition, actives largely listed as inhibitors; note: nearly all actives have a fitted effect of over 60% in size
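Luminescence was the read-out, taken after 8-minute incubation at ambient temperature. Luciferase turned over luciferin with 10 uM ATP in imidazole pH 7.2 buffer containing KCl, MgCl2, Tween 20 and BSA.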
Tau ThT inhib = blocks human tau fibril formation measured by thioflavin T; recombinant tau K18 P301L, heparin-induced fibrillization, ThT fluorescence; Potency, µM (top dose mostly 57.4 µM), for the others: top-dose activity, negative = inhibition, most hits filed as inhibitors; P10636; AID 1460; 270,000 compounds, 2.1% hits; note: nearly all actives have a fitted effect of over 55% in size
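Aggregation was driven by heparin (20 uM final) acting on recombinant tau […] bearing P301L in 100 mM sodium acetate pH 7; fibrils were detected with Thioflavin T.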
Tau fluor cs = counter-screen for tau fibril formation inhibitors; tau K18 P301L Alexa594 fluorescence, heparin fibrillization; Potency, µM (series often up to 57.7 µM), for the others: at the highest dose activity change, negative = decrease; 280,000 compounds, 0.93% hits; AID 1463; note: nearly all actives have a fitted effect of over 55% in size
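Human tau K18 P301L (15 uM unlabeled, 0.24 uM Alexa 594-labeled) in 100 mM sodium acetate pH 7 with 20 uM heparin, 6 hr at 37 C. ThT 30 uM added, 1 hr ambient; Alexa 594 FP and total fluorescence read at 555/632 nm.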
Tau fibril FP = tau fibrillization inhibition (FP) | P10636 | K18 P301L tau heparin fibrillization, Alexa594 FP, 6 h | Potency, µM (doses to about 57.7 µM), without a hit: at the top dose activity, negative = inhibition, usual class: inhibitors | 280,000 compounds, 0.39% hits; note: nearly all actives have a fitted effect of over 55% in size
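Heparin (20 uM) drove fibril formation of recombinant tau K18 P301L, 15 uM unlabeled with 0.24 uM Alexa 594 label, for 6 hr at 37 C in 100 mM sodium acetate pH 7. Fluorescence polarization (555/632 nm) read 1 hr after 30 uM ThT.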
NPSR antagonist = neuropeptide S receptor (human) antagonism, cAMP; 220,000 compounds, 1% hits; Potency, µM (highest dose often 38.3 µM), without a hit: top-dose activity change, negative = inhibition, usual class: inhibitors; CHO-NPSR cells, cAMP TR-FRET, antagonist mode; Q6W5P4; note: nearly all actives have a fitted effect of over 50% in size
Target sequence (Q6W5P4 whole entry, looked up): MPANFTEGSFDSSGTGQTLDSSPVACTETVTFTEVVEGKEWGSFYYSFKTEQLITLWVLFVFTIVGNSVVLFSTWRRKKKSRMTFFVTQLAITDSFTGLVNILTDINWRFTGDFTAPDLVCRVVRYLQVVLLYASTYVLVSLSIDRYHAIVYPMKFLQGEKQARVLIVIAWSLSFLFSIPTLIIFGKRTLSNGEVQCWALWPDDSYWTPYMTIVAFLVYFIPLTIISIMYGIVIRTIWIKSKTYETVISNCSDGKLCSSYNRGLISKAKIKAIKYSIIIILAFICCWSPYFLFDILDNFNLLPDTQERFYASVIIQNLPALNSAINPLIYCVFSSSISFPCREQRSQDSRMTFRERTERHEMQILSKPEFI
* = called active by the depositor; ? = inconclusive; . = no result given; [ ] = remark or other dose. Shown are actives, neighbours in structure and some others; about 3.3% of the full set was active somewhere. Calls come from the whole dose curve; as a rule, active = well fitted curve in the direction sought with a large enough effect; inconclusive = small, poorly fitted or top-dose-only effect, or another doubt; inactive = no such curve, though single readings can be large; an effect the other way counts as inactive or inconclusive. % is set by controls: 0 for no effect and ±100 for the full control effect; potency is the fitted concentration of half-maximal effect.

SMILES	KinaseGlo FLuc	Tau ThT inhib	Tau fluor cs	Tau fibril FP	NPSR antagonist
Cc1cc(C)c2nc(NNC(=O)c3ccc(S(=O)(=O)N4CCCCC4)cc3)sc2c1	2%	22µM*	?	?	2%
CC(C)Cc1ccc(S(=O)(=O)Nc2cc3c(cc2N2CCOCC2)n(C)c(=O)c(=O)n3C)cc1	.	-6%	-5%	4%	.
O=[N+]([O-])c1cc(/C=N/O)ccc1N1CCCC1	0%	?	-9%	-3%	-2%
CC1=C(C#N)C(=O)NC(=O)/C1=C\c1ccc(-c2cc(C)c(C)cc2[N+](=O)[O-])o1	1%	25µM*	?	?	-42%
CCOc1ccc(Nc2nc(C)c(NC(=O)c3cccc(F)c3)c(Nc3ccc(OCC)cc3)n2)cc1	.	?	7.9µM*[quencher]	10%	.
CCOc1ccc(-c2cnc(NCc3cccc(Cl)c3)n2C)cc1	.	?	-22%	12%	.
Cc1ccccc1CS(=O)(=O)c1nnc([C@H](Cc2ccccc2)NC(=O)OC(C)(C)C)o1	-3%	15%	-4%	-2%	10µM*
CC1=NN(c2ccccc2)C(=O)/C1=C\C=C1\N(C)c2ccccc2C1(C)C	-12%	1.6µM*	?	1%	-39%
CC(=O)Nc1ccc(C2NC(C(=O)O)CCC2C)cc1 (stereo unspecified)	.	-4%[11.5 µM]	-7%[11.6 µM]	-3%[11.6 µM]	.
CCCCC(=O)Nc1nc(C)c(-c2csc(Nc3cc(OC)ccc3OC)n2)s1	1%	?	16µM*[quencher]	?	-6%[46.1 µM]
Cc1ccc(N=Nc2c(N)[nH]n3c(=O)cc(-c4ccccc4)nc23)cc1	-2%	3.2µM*	?	2%	-3%[46.1 µM]
NS(=O)(=O)c1ccc(Nc2nc(-c3ccc(O)cc3)cs2)cc1	-2%	13µM*	?	20%	-15%[46.1 µM]
CCc1ccc(NC(=O)CC2C(=O)N(c3ccccc3)C(=O)N2C(C)C)cc1 (stereo unspecified)	.	8%	-7%	-2%	.
O=C(Nc1ccc2nc(SCCOc3ccccc3Cl)sc2c1)c1cccs1	.	12%	?	10µM*	.
O=C(O)C1=C(OCc2ccc(F)c(F)c2)C(=O)NCC1	-1%	6%	7%	3%	14%
COc1cccc(NC(=O)NC2(C(F)(F)F)Oc3ccccc3O2)c1	2%	?	18µM*[quencher]	5%	19%
CC(=O)c1cc(NC(=O)c2cccc(C(F)(F)F)c2)c(=O)oc1/C=C/N(C)C	-5%	?	-6%	-2%	-10%[46.1 µM]
CC(C)(C)C(=O)N1CCN(c2nc3c(F)cccc3s2)CC1	.	?	-7%	-10%	.
O=C1C(=O)N(Cc2ccc(Cl)c(Cl)c2)c2ccccc21	-2%	14µM*	-27%	-4%	.
CCC(CC)C(=O)NC1CC(=O)N(c2ccc3c(c2)OCCO3)C1 (stereo unspecified)	.	-1%	0%	0%	.
O=C(O)CCN1C(=O)/C(=C/c2cn(-c3ccccc3)nc2-c2cccs2)SC1=S	-3%	4%	-1%[2.34 µM]	-3%[2.34 µM]	14%
Cc1ccc(C)c(N2CCN(CCCNC(=O)c3cnn(-c4ccccc4Cl)c3C3CCN(C(=O)OC(C)(C)C)CC3)CC2)c1	.	?	-26%	2%	.
CC(=O)OCCNc1cc(SC(C)C)c2nonc2c1[N+](=O)[O-]	0%	?	-29%	1%	-9%
Cc1cc(C)c2c(=O)n(CC(=O)Nc3ccc(Cl)cc3)sc2n1	.	.	-27%	?	-26%
Cc1ccc(Cn2ncc(Cl)c(Cl)c2=O)cc1	1%	-7%	5%	-4%	-47%
CCOC(=O)Cc1ccc2sc(-c3ccccc3)nc2c1	?	-11%	-15%	-1%	-11%
O=C(N/N=C/c1ccc2c(c1)OCO2)c1sc2cccc(Cl)c2c1Cl	6%	?	-21%	-17%	-30%[46.1 µM]
Nc1c(C(=O)Nc2ccccc2F)sc2nc(-c3ccco3)ccc12	-2%	?	?	0%	20%[46.1 µM]
O=C(CSc1ncnc2c(-c3ccc(Cl)cc3)nsc12)c1ccccc1	-2%	18µM*	?	?	-9%[46.1 µM]
O=C1/C(=C/c2ccco2)SC(=S)N1C1CCS(=O)(=O)C1 (stereo unspecified)	-12%	28µM*	?	?	10%
